Results taken from PubChem BioAssay AID652126 (The Scripps Research Institute Molecular Screening Center, 2013).
The whole screen tested about 370,000 compounds, of which about 3,700 (1%) were called active.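 How the source made its calls: active means activation above the mean over all tested compounds plus 3 SD (cut at about 0.9% in these data); inactive means the rest.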 Shown is part of a subset that was picked to be rich in actives.

These molecules were tested on Nuclear hormone receptor DAF-12 (Strongyloides stercoralis) (assay: ssDAF-12 driven luciferase reporter activation – cell-based, luminescence, HEK293, GRIP1 co-expression, lit1-tk-luc, primary screen (AID 652126;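 further: 0% = DMSO-only wells and 100% = 3 µM delta7-dafachronic acid wells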)). Details: HEK293 ssDAF-12/GRIP1 lit1-tk-luc reporter, at 6.8 µM, hits give high values, % of 3 µM dafachronic acid response.

activation, active:
CCOC(=O)CSc1nc(C)cc2c1C(=O)OC2 1.04%
O=C(Nc1ccn(Cc2ccccc2)n1)c1n[nH]c([N+](=O)[O-])c1Cl 1.07%
CCCn1nc(C(=O)Nc2ccc3nc(C)sc3c2)c2ccccc2c1=O 8.45%
c1ccc(Nc2nc(-c3ccncc3)cs2)nc1 1.1%
COc1cc(/C=N/Nc2nc3ccccc3s2)ccc1O 2.25%
O=C(O)C1CCN(c2ccc([N+](=O)[O-])cc2[N+](=O)[O-])CC1 1.84%
O=C(c1cn2ccccc2n1)N1CCc2c([nH]c3ccccc23)C1c1ccccn1 (stereo not drawn) 0.91%
C/C(=N/NC(=O)c1ccc(Br)o1)c1ccc(C)o1 1.57%
O=C(Nc1ccc2c(c1)CCC2)c1ccc(Br)s1 1.14%
Cc1ccc(SCCSc2ncccn2)cc1 0.96%
NS(=O)(=O)c1ccccc1NC(=O)c1c(O)c2ccccc2[nH]c1=O 1.94%
S=C(NN=Cc1ccccn1)Nc1ccccn1 1.63%
COc1ccccc1NC(=O)c1ccc(C)s1 1.3%

activation, inactive:
C#CCN([C@H](C(=O)OC)C(C)CC)S(=O)(=O)c1ccccc1Br (stereo partly drawn) -1.85%
CCOc1ncccc1C(=O)Nc1ccc(S(=O)(=O)Nc2nc(C)cc(C)n2)cc1 -0.22%
COc1ccc(Nc2cc(=O)n(-c3ccccc3)c3c2c(=O)n(C)c(=O)n3C)cc1 -0.93%
O=C(CNS(=O)(=O)c1ccccc1F)N1CCN(c2ccccn2)CC1 -1.72%
CC(c1ccccn1)N(C)C(=O)c1ccc2nc(Cc3cccc(Cl)c3)oc2c1 (stereo not drawn) 0.07%
C=CCOC/C=C/C#CCN(CC=C)Cc1ccc(OC)cc1OC -0.87%
Cc1c(NC(=O)C(=O)N/N=C/c2cccs2)c(=O)n(-c2ccccc2)n1C -1.41%
COC(=O)C1CN(CC(C)C)CCS(=O)(=O)N1Cc1ccc(C)cc1 (stereo not drawn) -0.69%
O=S1(=O)c2ccc(Br)cc2OC[C@H](Cc2ccccc2)N1Cc1cn(Cc2ccccc2)nn1 -1%
CN1C(=O)c2cc(NS(C)(=O)=O)ccc2OC[C@@H]2O[C@@H](CC(=O)NCc3ccc(-c4ccccc4)cc3)CC[C@H]21 -1.43%
CC(c1c[nH]c2ccccc12)c1c(-c2ccccc2)n(C)c2ccccc12 (stereo not drawn) -0.45%
Cc1ccc(NC(=O)Nc2cc(C)nn2-c2ccccc2)cc1 -0.89%
O=C(c1ccccc1)c1cc(-c2ccccn2)c(N2CCOCC2)s1 -1.53%
COc1ccc(NC2=CC(=S)NC(C)(C)C2)cc1 -0.87%
CCC(=O)Nc1ccc2c(c1)C(=O)N(C)[C@@H]1CC[C@@H](CC(=O)NCCc3ccccc3)O[C@H]1CO2 -0.55%
CCC1C(=O)c2ccccc2N(C)C1=O (stereo not drawn) -0.91%
Cc1ccc(OCc2nnc(SC/C=C/c3ccccc3)n2Cc2ccco2)cc1 -1.7%
Cc1c(C(=O)NC2CCCCC2)oc2ccccc12 -0.81%
COc1ccc(C(=O)O)cc1S(=O)(=O)NC1CCN(Cc2ccccc2)CC1 -1.42%
COC(=O)[C@@]12CCCCC3=C1N(CCC3)C(=O)[C@H]2CC(=O)NCc1cccc2ccccc12 -0.9%
O=C(CSc1nc2ccccc2n1Cc1ccccc1Cl)N/N=C\c1c[nH]c2ccccc12 -0.54%
CC1CC(C)CN(CCCNC(=O)c2csc3c2CCCCC3)C1 (stereo not drawn) -1.8%
CCCOc1ccc(Oc2c(Cl)cnn(Cc3cccc4ccccc34)c2=O)cc1 -1.41%
CCOC(=O)c1c(/N=C/c2cc(C)ccc2O)sc2c1CCC2 -1.3%
C[C@H](C(=O)N(C)c1ccccc1)[C@@H](O)c1ccc2ccccc2c1 -0.52%
CC1=NN(/C(=N\c2nnc(C)s2)Nc2ccccc2)[C@H](c2ccc(C)cc2)S1 -1.96%
Cc1nnsc1C(=O)Nc1cccc(Cl)c1C -1.69%
CCCCNc1cccc2c1S(=O)(=O)N[C@@H](C)CO2 -0.23%
COC(=O)[C@]12C[C@H](CC(=O)NCCCN3CCCC3=O)C(=O)N(CCc3ccc(OC)c(OC)c3)C1=C[C@H](COCc1ccccc1)O[C@@H]2C -0.18%
CCC(=O)c1c(CC)c2n3c1=CC[C@H]3CC(Br)C=2 (stereo partly drawn) -1.9%
COc1ccc(C(=O)NCC[N+](C)(C)C)cc1 -0.25%
CCC(NC(=O)c1cc(COc2ccc(F)c(F)c2)on1)c1ccncc1 (stereo not drawn) -0.62%
CC(CNC(=O)c1ccc(N)cc1)NC(=O)c1ccc(N)cc1 (stereo not drawn) -1.71%
O=C(NCCCc1ccccc1)[C@H](Cc1ccccc1)NC1(C(=O)NCCc2c[nH]c3ccccc23)CCC1 -0.89%
O=C(Nc1ccc(Cl)cc1)Nc1ccc(Oc2cccnc2)nc1 -1.82%
CCCCCCCCNS(=O)(=O)/C=C/c1cc(C)ccc1CNC(=O)OC(C)(C)C -2.15%
CCOC(=O)c1c(NC(=S)Nc2ccccc2)sc2c1CCN(C)C2 -1.34%
COc1cccc(Cn2cc(COC(=O)Nc3ccc(F)cc3)nn2)c1 -0.68%
O=C(CSc1nnc(-c2ccccn2)n1-c1ccc(Cl)cc1)Nc1ccccc1-c1ccccc1 -1.33%
Cc1ccc(-n2c(SCC(=O)Nc3ccc(S(=O)(=O)Nc4nccs4)cc3)nnc2-c2ccccn2)cc1 -0.88%
C=CCN(Cc1ccc2c(c1)OCO2)C(C#CC1CC1)C(C)(C)C (stereo not drawn) -1.38%
Cc1ccc(-n2c(SCC(=O)Nc3cccc4ccccc34)nnc2-c2ccccn2)cc1 -1.66%
COc1ccccc1Cc1c(-c2ccc(Cl)cc2)nc2c3ccccc3ccn12 0.62%
C=CCN1C(=O)[C@@H](CC(=O)N2CCN(C(=O)OCC)CC2)[C@]2(C(=O)OCC)CCCCC/C=C/12 -1.02%
O=C(CSc1nc2ccccc2s1)N=Nc1c(O)[nH]c2ccccc12 -1.23%
COc1ccc(C(C(=O)NCc2ccccc2)n2c(=O)c(-c3ccccc3)nc3ccccc32)cc1 (stereo not drawn) -0.84%
O=C(CN1C(=O)CCS(=O)(=O)c2ccccc21)NCc1ccc(F)cc1 -1.14%
C=CCN1[C@@H](Cc2ccccc2)COc2cccc(N3CCSCC3)c2S1(=O)=O -1.93%
CC(C)Cc1cc(C(=O)Nc2cc(Br)ccc2O)no1 -1.29%
O=S1(=O)c2c(NCc3ccco3)cccc2Oc2ccccc2CN1Cc1cn(Cc2cccc(C(F)(F)F)c2)nn1 -1.24%
Cc1ccccc1NC(=O)COC(=O)c1ccc(Sc2ncn[nH]2)c([N+](=O)[O-])c1 -1.78%
Cc1cc(Br)cn2c(Cc3ccccc3C(F)(F)F)c(C3CCCCC3)nc12 -0.29%
Cc1ccc(-c2nnc(SCC(=O)N/N=C/c3cccs3)n2-c2ccc(C)cc2)cc1 -0.75%
CCC(C)[C@@H](C(=O)OC)N(CCc1cn(Cc2ccccc2)nn1)S(=O)(=O)c1ccccc1Br (stereo partly drawn) -1.79%
Cc1nn(-c2ccccc2)c2c1C(c1cccc([N+](=O)[O-])c1)N(c1ccccc1)C(=O)N2 (stereo not drawn) -2.08%
COC(=O)[C@]12C[C@H](CC(=O)N3CCOCC3)C(=O)N(Cc3ccc(Cl)cc3Cl)C1=C[C@H](C(C)C)O[C@@H]2C1CC1 -0.42%
O=C(Nc1ccccc1)O/N=C1/CCCc2occc21 -1.48%
O=C(CSc1nnc(-c2c[nH]c3ccccc23)o1)c1ccccc1 -0.81%
Cc1cccc(C2c3[nH]c4ccccc4c3CCN2C(=O)c2cc(-c3cccn3C)n[nH]2)n1 (stereo not drawn) -0.27%
CC(C)CNc1cccc2c1S(=O)(=O)N(Cc1cn(Cc3ccccc3C(F)(F)F)nn1)Cc1ccccc1O2 -0.93%
